PAX8 inh HTS: inhibitors of PAX8 transcriptional activity in RMG-I cells. RMG-I TPO-luciferase reporter, SteadyGlo, 24 h. inhibition, % at 12.6 µM. AID 652154. 360,000 compounds, 1.2% hits;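 active = mean replicate inhibition at least 60% with every replicate also reaching 60%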;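 also: luciferase light reporting Pax8 driven TPO promoter activity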
EWS-Fli block: blocks EWS/Fli oncoprotein-driven transcription. AID 651661. 350,000 compounds, 0.67% hits. A673 NR0B1-luciferase reporter, viability-normalised. inhibition, % at 12.6 µM;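 active = mean inhibition of at least 50% after viability correction, with every replicate also passing that limit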;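 also: firefly luciferase signal divided by Alamar Blue viability fluorescence both relative to DMSO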
TRPM1 prom inh: inhibitors of MITF-driven TRPM1 promoter in melanoma cells. inhibition, % at 12.5 µM. SK-MEL-5 TRPM1 promoter luciferase, 24 h. 330,000 compounds, 0.83% hits;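 active = mean inhibition across replicates of 60% or more, whatever share of single replicates reaches that level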
Shn3 inh set2: reduces Shn3 3'UTR luciferase signal in osteoblasts; Clone20 osteoblast Shn3 3'UTR firefly luciferase, 24 h; inhibition, % at 12.5 µM; 360,000 compounds, 0.52% hits; AID 588674;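 active = mean inhibition of at least 75% with every replicate also reaching 75%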
EBV LMP1 NFkB: inhibitors of Epstein-Barr LMP1-induced NF-kappaB reporter | LMP1-induced NF-kappaB luciferase reporter cells, luminescence | inhibition, % at 12.5 µM | 350,000 compounds, 0.69% hits | AID 504558; in the data active = inhibition above about 41%
LGR2 inh: inhibitors of bursicon-induced Drosophila LGR2 receptor cAMP signaling; HEK293 LGR2, CRE-luciferase, bursicon-stimulated, 4 h; inhibition, % at 9.99 µM; 380,000 compounds, 0.35% hits;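 active = drop in luminescence signal, shown as inhibition above about 50% in the replicate tests, limit read from the data, passing the limit was not always enough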;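 also: agonist challenge used bursicon conditioned medium at about half maximal strength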
Numbers stand for hits; . = inactive; ? = inconclusive; / = not tested or not shown; ! = a repeat was not active. An excerpt weighted towards active compounds, which were near 2.2% of everything screened.

SMILES	PAX8 inh HTS	EWS-Fli block	TRPM1 prom inh	Shn3 inh set2	EBV LMP1 NFkB	LGR2 inh
CS(=O)(=O)Nc1cccc(-c2cc(NC=O)c3ncc(-c4ccc(F)c(Cl)c4)n3c2)c1	64.1	.	/	.	/	.
C[C@@H]1CN([C@H](C)CO)C(=O)c2c(c3ccccc3n2C)-c2ccccc2CO[C@@H]1CN(C)Cc1ccc(-c2ccccc2)cc1	.	.	/	/	/	.
C[C@H]1CN([C@@H](C)CO)C(=O)c2cc(NC(=O)Cc3ccccc3)ccc2O[C@@H]1CN(C)Cc1ccc(C(F)(F)F)cc1	67	.	/	/	/	.
C[C@@H]1CN([C@H](C)CO)C(=O)c2cc(NC(=O)Nc3ccc(C(F)(F)F)cc3)ccc2O[C@@H](C)CCCCO[C@H]1CN(C)C(=O)c1ccccc1	102	.	/	/	/	.
C[C@H](CO)N1C[C@H](C)[C@H](CN(C)Cc2ccccc2F)Oc2cc(C3=CCCCC3)ccc2S1(=O)=O	/	.	/	/	/	.
Cc1ccc([N+](=O)[O-])cc1N=Nc1c(-c2ccc([N+](=O)[O-])cc2)[nH]n(C(N)=S)c1=O	/	/	64	.	.	/
O=C(Oc1ccc(/C=N/n2cnnc2)cc1)c1cccc([N+](=O)[O-])c1	.	.	.	.	.	73
O=C(NCC(=O)N1CC(O)CC1C(=O)N1CC(O)CC1C(=O)OCc1ccccc1)OCc1ccccc1 (stereo unspecified)	.	.	.	.	.	.
C[C@@H]1CN([C@H](C)CO)C(=O)Cc2cc(NS(=O)(=O)c3ccc(Cl)cc3)ccc2O[C@H]1CN(C)Cc1ccc(Cl)c(Cl)c1	.	.	/	/	/	.
CO[C@@H]1CN(C)C(=O)c2ccc(NC(C)=O)cc2OC[C@@H](C)N(S(=O)(=O)c2cn(C)cn2)C[C@@H]1C	.	.	/	/	/	.
CN1CCN(/N=C/c2ccc(N(c3ccccc3)c3ccccc3)cc2)CC1	.	.	.	.	87	78
Cn1c(=O)[nH]c(=O)c2c1nc(CN1CCN(c3cccc(Cl)c3)CC1)n2CCCc1ccccc1	.	.	.	.	.	.
O=C(N/N=C/c1ccccc1)c1ccc(CN2C(=O)c3cccc4cccc2c34)cc1	.	.	.	.	.	.
O=C(C[C@H]1C=C[C@@H](NS(=O)(=O)c2ccccc2)[C@@H](CO)O1)NCc1ccncn1	.	.	/	/	/	.
CCCN(C)C[C@H]1OCCCC[C@H](C)Oc2ccc(NS(=O)(=O)c3ccc(F)cc3)cc2C(=O)N([C@@H](C)CO)C[C@@H]1C	69	.	/	/	/	.
Cn1nnnc1Sc1ncnc2scc(-c3cccc(S(C)(=O)=O)c3)c12	106	.	78	.	47	85
CCC(=O)N1[C@H](CO)[C@H]2c3ccccc3N(S(=O)(=O)c3ccccc3)C[C@H]21	.	.	/	/	/	.
O=C(Nc1ccc(-c2ccccc2)cc1)[C@H]1[C@H](CO)[C@H]2Cn3c(cccc3=O)[C@@H]1N2Cc1ccncc1	.	.	/	/	/	.
Cc1cc(C=C2C(=O)c3ccccc3C2=O)c(C)n1-c1ccc(C(=O)O)cc1	.	.	.	.	.	.
CCOc1cc(C)c(S(=O)(=O)Nc2ccc3cn[nH]c3c2)cc1C	/	/	.	87	.	/
Cc1ccc(/C=N/Nc2cccc(C(=O)O)c2)s1	.	/	.	.	.	58
Cc1noc(C)c1S(=O)(=O)N(C)C[C@@H]1Oc2c(NC(=O)C3CCOCC3)cccc2C(=O)N([C@@H](C)CO)C[C@@H]1C	.	.	/	/	/	.
CCOC(=O)c1cnc2ccc(C(=O)OC)cc2c1Nc1ccc(C(=O)O)cc1	104	.	.	.	.	.
Cc1noc(C)c1S(=O)(=O)Nc1ccc2c(c1)C(=O)N([C@H](C)CO)C[C@H](C)[C@@H](CN(C)Cc1ccc(C(F)(F)F)cc1)OCCCC[C@H](C)O2	72	/	/	/	/	.
Fc1ccc(/C=C2\CCCC3=C2Nc2ncnn2C3c2ccc(F)cc2)cc1 (stereo unspecified)	/	/	88	97	.	/
O=C(C[C@H]1C[C@@H]2c3cc(NC(=O)Nc4ccc(C(F)(F)F)cc4)ccc3O[C@@H]2[C@@H](CO)O1)NCCc1ccccc1	98.8	.	/	/	/	.
CCOC(=O)N1CCN(C(=O)CSCC(=O)Nc2nc(-c3ccc(-c4ccccc4)cc3)cs2)CC1	.	.	.	.	.	51
NNC(=O)c1cccc(COc2ccc3c(c2)CCC3)c1	.	/	.	.	63	?
C[C@H]1CN([C@@H](C)CO)C(=O)c2c(c3ccccc3n2C)-c2ccccc2CO[C@@H]1CN(C)S(=O)(=O)c1ccsc1	92	.	/	/	/	.

Screening data from PubChem.
